This is part of a sample that, as a whole, favours compounds with a hit. Of some 83,000 tested, about 20% had one in any assay.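 Method: cells in 96-well plates; compound added at one concentration; 48 h incubation; percent growth measured; values under 10 scored active.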 Activity calls are given as the source filed them.
How the values were obtained:
Experiment in all cases: NCI-60 one-dose screen, 48 h (100 = growth as untreated, 0 = no growth, -100 = all killed)
Conditions in all cases: 10 µM unless noted
[1] = test system: NCI-H23 lung
[2] = test system: NCI-H226 lung
[3] = test system: NCI-H322M lung
[4] = test system: HOP-62 NSCLC
[5] = test system: NCI-H460 lung
[6] = test system: 786-0 renal
[7] = test system: MDA-MB-231 breast
[8] = test system: SF-268 CNS
[9] = test system: M14 melanoma
[10] = test system: PC-3 prostate
[11] = test system: UACC-62 melanoma
[12] = test system: SK-MEL-28 melanoma
[13] = test system: SN12C renal
[14] = test system: UO-31 renal
[15] = test system: OVCAR-5 ovarian
[16] = test system: NCI/ADR-RES ovarian
[17] = test system: MDA-MB-435 melanoma
[18] = test system: SW-620 colon
[19] = test system: HCT-116 colon
[20] = test system: KM12 colon

Measured: growth

CN1CC2CCC(C1)C2=O
inactive: [1] 106% | [2] 103% | [3] 88.4% | [4] 84.4% | [5] 104% | [6] 97.1% | [7] 124% | [8] 106% | [9] 98.2% | [10] 92.9% | [11] 110% | [12] 113% | [13] 99.8% | [14] 62.7% | [15] 103% | [16] 106% | [17] 97.7% | [18] 104% | [19] 95.4% | [20] 115%

CCCCn1cc(C(=O)/C(C#N)=C/c2cc3ccccc3nc2Cl)c2cc(OC)ccc21
inactive: [1] 92.8% | [2] 84.3% | [3] 98% | [4] 86.1% | [5] 101% | [6] 97% | [7] 87.8% | [8] 83.1% | [10] 87.7% | [11] 81.4% | [12] 107% | [13] 79.2% | [14] 61.6% | [15] 102% | [16] 91.7% | [17] 101% | [18] 44.7% | [19] 23.6% | [20] 94.5%

C1CNC2CCCC2C1 (stereo not drawn)
inactive: [1] 108% | [2] 98.1% | [3] 104% | [4] 102% | [5] 108% | [6] 105% | [7] 118% | [8] 104% | [9] 107% | [10] 101% | [11] 108% | [12] 111% | [13] 111% | [14] 82.5% | [15] 103% | [16] 109% | [17] 105% | [18] 103% | [19] 108% | [20] 97%

CCC(CO)NC1CCCCC1 (stereo not drawn)
inactive: [1] 87.5% | [2] 114% | [3] 97.2% | [4] 88.7% | [5] 100% | [6] 76% | [7] 58% | [8] 86.9% | [9] 84.6% | [10] 92.2% | [11] 91.9% | [12] 102% | [13] 75.8% | [14] 66% | [15] 92.4% | [16] 80.9% | [17] 74.2% | [18] 34.6% | [19] 26.8% | [20] 54.6%

O=C1NC(=O)C(CN2C(=O)C3(c4ccccc42)[C@H](Cl)C(=O)N3c2ccccc2)C(=O)N1 (stereo partly drawn)
inactive: [1] 69.1% | [2] 76.4% | [3] 90.6% | [4] 66.3% | [5] 94.8% | [6] 94% | [7] 51.4% | [8] 84.7% | [9] 105% | [10] 83.6% | [12] 76.8% | [13] 97.4% | [14] 69.2% | [15] 84.6% | [16] 86.7% | [17] 104% | [18] 72.5% | [19] 79.9% | [20] 86.3%

CCCCN(CCCC)CC(O)c1ccccc1 (stereo not drawn)
inactive: [1] 100% | [2] 113% | [3] 105% | [4] 114% | [5] 110% | [6] 103% | [7] 104% | [8] 114% | [9] 100% | [10] 111% | [11] 105% | [12] 103% | [13] 111% | [14] 100% | [15] 93.6% | [16] 105% | [17] 105% | [18] 102% | [19] 114% | [20] 104%

CC(C)Nc1ccc(Nc2ccccc2)cc1
inactive: [1] 31.3% | [2] 51.1% | [3] 73.4% | [4] 35.3% | [5] 11% | [6] 51.8% | [7] 25.5% | [8] 32.8% | [9] 47.7% | [11] 65% | [12] 85.1% | [13] 19.8% | [14] 83.1% | [15] 65.1% | [16] 74.8% | [17] 23% | [18] 33.8% | [20] 27.6%
active: [10] 9.1% | [19] 9.97%

CN1C(=O)NC(=O)C(N=Nc2ccc(Cl)cc2)C1=O (stereo not drawn)
inactive: [1] 95.3% | [2] 105% | [3] 102% | [4] 123% | [5] 102% | [6] 78.4% | [7] 85.7% | [8] 93.5% | [9] 81.5% | [10] 94.6% | [11] 49.9% | [12] 122% | [13] 103% | [14] 104% | [15] 98.9% | [16] 83.5% | [17] 95.7% | [18] 106% | [19] 93.3% | [20] 82.6%

— PubChem BioAssay (NCI)
